Compound activity as filed in PubChem.
PINK1 modulator: modulators of PINK1 expression. Potency, µM (highest dose often 76.6 µM), most hits filed as activators. PINK1 immunofluorescence, high-content cytometry, 24 h. actives 0.2% (n = 410,000); active means well fitted activation curve with a large enough effect; inconclusive means small, poorly fitted or top-dose-only effect; cell line not stated here; further: nearly all actives have a fitted effect of over 65% in size
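Compound titrations (5 concentrations, 24 h) on a stable cell line; DMSO and CCCP controls. Endpoint: fixed-cell PINK1 immunofluorescence with mitochondrial, cell and nuclear markers, scanned by microplate cytometer.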
Anesthetic bind: binds horse apoferritin like a general anesthetic; Potency, µM (highest dose often 77.5 µM), hits mostly inhibitors; apoferritin/1-aminoanthracene competitive binding, fluorescence; P02791; actives 0.074% (n = 350,000); AID 485281; further: nearly all actives have a fitted effect of over 20% in size
Target sequence (P02791 2-175 limits assumed): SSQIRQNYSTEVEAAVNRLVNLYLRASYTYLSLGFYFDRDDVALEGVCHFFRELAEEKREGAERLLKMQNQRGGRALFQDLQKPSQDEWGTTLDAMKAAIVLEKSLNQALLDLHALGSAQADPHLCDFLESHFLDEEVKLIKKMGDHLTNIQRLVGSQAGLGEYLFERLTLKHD
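In PBS, apoferritin at 10 uM is loaded with 1-AMA from a 50% saturated solution. After 10 min of compound exposure at ambient temperature, reduced 535 nm fluorescence indicates probe displacement.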
Epigenetic reg: epigenetic control regulation, reporter derepression | murine LDR cells, GFP reporter derepression, 30 h | Potency, µM (top dose mostly 53.9 µM), hits mostly activators | AID 1865 | actives 0.2% (n = 280,000); further: nearly all actives have a fitted effect of over 60% in size
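Murine LDR cells bearing a silenced CMV-driven GFP reporter were exposed to compound for 30 h at 37 C. After PBS washes, GFP-positive cells (20-120 um objects) counted by laser-scanning microplate cytometry.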
PTAP TSG101 blk: blocks PTAP/TSG101 interaction to inhibit HIV-1 budding; Potency, µM (top dose mostly 115 µM), usual class: inhibitors; Fluorescence polarization, FITC-PTAP peptide / Tsg101 binding; Q99816; AID 493005; 340,000 tested, under 10 active; active means well fitted inhibition curve with a large enough effect in the main read-out, with a control signal flat, not every such curve was filed as active; inconclusive means small, poorly fitted or top-dose-only effect, or effect the other way, or a change in a side signal; inactive means no such curve, though single readings can be large or run the other way
Target sequence (Q99816 whole entry, looked up): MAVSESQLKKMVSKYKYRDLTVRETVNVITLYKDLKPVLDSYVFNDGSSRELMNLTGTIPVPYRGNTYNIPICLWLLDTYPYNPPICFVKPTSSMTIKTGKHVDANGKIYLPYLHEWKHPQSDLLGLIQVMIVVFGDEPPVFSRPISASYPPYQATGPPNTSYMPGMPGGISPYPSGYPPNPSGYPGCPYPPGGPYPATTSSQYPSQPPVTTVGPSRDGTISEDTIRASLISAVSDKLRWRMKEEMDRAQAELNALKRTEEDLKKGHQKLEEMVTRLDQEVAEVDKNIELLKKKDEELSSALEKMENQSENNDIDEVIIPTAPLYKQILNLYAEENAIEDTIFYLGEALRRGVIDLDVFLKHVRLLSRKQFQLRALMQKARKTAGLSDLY
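Fluorescence polarization binding of Tsg101 binding domain (10 uM final) to FITC-labeled PTAP peptide (50 nM final) in HEPES pH 7.5 buffer with NaCl, Tween 20, EDTA, TCEP. Compounds added before peptide; binding 20 min at RT.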
HttQ103 aggreg: mutant huntingtin aggregation inhibition; PC12 HttQ103-GFP aggregates, Acumen cytometry, 40 h; Potency, µM (highest dose often 46.1 µM), usual class: inhibitors; actives 1.1% (n = 220,000); AID 1688; further: nearly all actives have a fitted effect of over 60% in size
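Using laser scanning cytometry, GFP-positive aggregates were counted after lysis of PC12 cells induced with 100 nM tebufenozide to express HTT exon 1 Q103–GFP. Compounds were tested in titration.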
HTT cytoprotect: cytoprotection in Huntington HTT-Q103 PC12 cell model; Potency, µM (doses to about 56.4 µM), usual class: activators; PC12 HTT-Q103 induced, cytoprotection, ATP luminescence, 40 h; actives 0.14% (n = 230,000); AID 1471; further: nearly all actives have a fitted effect of over 45% in size
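Readout: ATPlite luminescence (ATP level). Model: stable PC12, inducible Htt exon1 Q103-GFP. Inducer: tebufenozide, 100 nM final. Compounds: dose series. No G418 in medium.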
HCC4017 tox: HCC4017 cytotoxicity of epigenetic modulator hits; shares compounds with Epigenetic reg; HCC4017 NSCLC viability, CellTiter-Glo ATP luminescence, 72 h; Potency, µM (highest dose often 46.1 µM), actives largely listed as cytotoxic; actives 30% (n = 45)
H358 viab: reduces H358 lung cancer cell viability among epigenetic modulators. Potency, µM (top dose mostly 46.1 µM), usual class: cytotoxic. H358 NSCLC viability, ATP luminescence, 72 h. shares compounds with Epigenetic reg. actives 30% (n = 45)
Each line names hits and unclear results; the compound was inactive in the other large screens (follow-up assays come after a bar, where shown). This is one part of a sample in which hits are shown more often than they occur. Unless noted, the call rests on the fitted dose curve; in most records, active means well fitted curve in the direction sought with a large enough effect; inconclusive means small, poorly fitted or top-dose-only effect, or another doubt; inactive means no such curve, though single readings can be large; an effect the other way counts as inactive or inconclusive.

COc1ccc(CCNC(=O)c2ccc3c(c2)CCN3S(=O)(=O)c2ccc(C)cc2)cc1OC	none (no result: PTAP TSG101 blk, HttQ103 aggreg, HTT cytoprotect)
CC[C@H]1[C@@H]2C[C@@H]3[C@@H]4N(C)c5ccccc5[C@@]45C[C@@H]([C@H]2[C@@H]5O)N3[C@@H]1O	none (no result: PINK1 modulator, Anesthetic bind, Epigenetic reg, PTAP TSG101 blk, HttQ103 aggreg)
CCn1ccnc1CN1CCCC(C(=O)c2cc(F)ccc2OC)C1 (configuration not stated)	Epigenetic reg 3.98µM
CCCCn1c(O)c(C(CC)=NCc2ccc3c(c2)OCO3)c(=O)[nH]c1=O	HttQ103 aggreg 25.1µM
C=C1C(=O)O[C@@H]2C[C@@H](C)[C@@H]3C=CC(=O)[C@@]3(C)[C@@H](OC(=O)CC(=O)O[C@H]3[C@@H]4C(=C)C(=O)O[C@@H]4C[C@@H](C)[C@@H]4C=CC(=O)[C@]43C)[C@H]12	HttQ103 aggreg 0.631µM
COC(=O)C[C@](O)(CCCC(C)(C)O)C(=O)O[C@@H]1C(OC)=C[C@]23CCCN2CCc2cc4c(cc2[C@H]13)OCO4	HttQ103 aggreg 0.159µM (no result: PINK1 modulator, Anesthetic bind, PTAP TSG101 blk)
COc1cc2c(cc1OC)[C@]13CCN4CC5=CCO[C@@H]6CC(=O)N2[C@@H]1[C@H]6[C@@H]5C[C@H]43	none (no result: PINK1 modulator, Anesthetic bind, Epigenetic reg, PTAP TSG101 blk, HttQ103 aggreg)
CCN1C[C@@]2(C)CC[C@H](O)[C@@]34[C@@H]5C[C@H]6[C@H](O)[C@@H]5[C@](O)(C[C@@H]6OC)[C@H](C[C@@H]23)[C@H]14	none (no result: PINK1 modulator, Anesthetic bind, Epigenetic reg, PTAP TSG101 blk, HttQ103 aggreg)
NC(N)=NN=C(/C=C/c1ccc([N+](=O)[O-])o1)/C=C/c1ccc([N+](=O)[O-])o1	HttQ103 aggreg 10µM (no result: PINK1 modulator, Anesthetic bind, Epigenetic reg, PTAP TSG101 blk)
CC1CCN(S(=O)(=O)c2ccc(NN=C(C#N)C#N)cc2)CC1	HttQ103 aggreg 15.8µM (no result: PINK1 modulator, PTAP TSG101 blk)
Cc1cccc(N2C(=O)NC(=O)/C(=C/c3ccc([N+](=O)[O-])o3)C2=O)c1	HttQ103 aggreg inconclusive
C=C1C(=O)O[C@H]2[C@H]1[C@H](OC(=O)CC(=O)O[C@@H]1C[C@@H](C)[C@@H]3C=CC(=O)[C@@]3(C)[C@H]3OC(=O)C(=C)[C@H]13)C[C@@H](C)[C@H]1C=CC(=O)[C@]12C	HTT cytoprotect 4.47µM
Nc1ccc2c3c(cccc13)-c1ccccc1-2	PINK1 modulator 11.2µM, PTAP TSG101 blk inconclusive (no result: Anesthetic bind, Epigenetic reg, HttQ103 aggreg, HTT cytoprotect)
Oc1cccc2cccnc12	Epigenetic reg 3.98µM, HTT cytoprotect inconclusive (no result: PTAP TSG101 blk)
O=C1C=CC(=O)C(Cl)=C1	Anesthetic bind inconclusive (no result: PINK1 modulator, PTAP TSG101 blk, HttQ103 aggreg)
CN1CSC(=S)N(C)C1	Epigenetic reg 8.91µM | HCC4017 tox inconclusive | H358 viab inconclusive
CN1CC=C2C(C#N)=C(N)C(C#N)(C#N)C(c3ccncc3)C2C1 (configuration not stated)	PINK1 modulator 25.1µM, PTAP TSG101 blk inconclusive
N#CC(C#N)=NNc1ccc(S(N)(=O)=O)cc1	none
Cc1ccccc1-n1c(/C=C/c2c(C)[nH]c3ccccc23)nc2ccccc2c1=O	Epigenetic reg inconclusive (no result: PTAP TSG101 blk, HttQ103 aggreg, HTT cytoprotect)
Cc1ccccc1-n1c(/C=C/c2ccc(N(C)C)cc2)nc2ccccc2c1=O	Epigenetic reg 10µM (no result: PTAP TSG101 blk, HttQ103 aggreg, HTT cytoprotect)
C=C1C(=O)OC2CC(C)C3C=CC(=O)C3(C)C(O)C12 (configuration not stated)	none (no result: Anesthetic bind, Epigenetic reg, HttQ103 aggreg, HTT cytoprotect)
CCCN1CCc2cccc3c2[C@@H]1Cc1ccc(O)c(O)c1-3	none (no result: PINK1 modulator, Anesthetic bind, Epigenetic reg, PTAP TSG101 blk, HttQ103 aggreg)
